# Bioassay records from PubChem BioAssay.
# Compounds with a hit are over-represented: about 4.2% of the library has one in this group of screens.
# TCR act: Activators of T cell receptors: qHTS campaign; primary human leukocytes, anti-CD3, IL-2 HTRF, 48 h; Potency, µM (titrated, usually from 9.22 µM), inactives show top-dose activation of IL-2 secretion, usual class: activators; 330,000 tested, under 10 active; also: % of control where 0% means no effect
#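 Primary human leukocytes receive a-CD3 beads and test compound and are incubated 48 hr. Secreted IL-2 is then assayed by HTRF, measuring 665nm acceptor emission after 320nm excitation of the europium donor.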
# ClpP mod: qHTS Assay for Activators of ClpP; ATP-dependent Clp protease proteolytic subunit (Bacillus subtilis (strain 168)), P80244; 340,000 tested, 1.9% active; purified B. subtilis ClpP, FRET peptide cleavage, 20 min; AID 651965, 2013; Potency, µM (series often up to 57.5 µM), inactives show at the highest dose activity change, negative = active; active = well fitted falling curve with a large enough effect; inconclusive = small, poorly fitted or top-dose-only effect; inactive = no such curve, though single readings can be large or run the other way; also: potency is read from the fitted curve at half-maximal effect; the source files actives as falling curves though it sought activators and does not explain the sign; nearly all actives have a fitted effect of over 65% in size
#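 FRET quenching reversal measured ClpP activation: 10 microg/mL B. subtilis ClpP at pH 8 with the FRET-FV decapeptide, read at 430 nm after 320 nm excitation. The 20-min minus 0-min signal was scaled between DMSO/no-enzyme wells and ADEP (5.8 microM final).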
# uPA surface inh: qHTS for Inhibitors of Cell Surface uPA Generation. cell surface uPA generation assay, qHTS. Potency, µM (series often up to 38.3 µM), for inactives: at the top dose activity change, negative = inhibition, actives largely listed as inhibitors. 330,000 tested, 0.31% active. AID 540303, 2011; active = well fitted inhibition curve with a large enough effect; inconclusive = small, poorly fitted or top-dose-only effect; inactive = no such curve, though single readings can be large or run the other way; tested in mouse RAW 264.7 cells; also: potency is read from the fitted curve at half-maximal effect; % is scaled to controls: 0 for no effect and ±100 for the full control effect; nearly all actives have a fitted effect of over 55% in size
# Sfp PPTase inh: qHTS Assay for Inhibitors of Bacillus subtilis Sfp phosphopantetheinyl transferase (PPTase). Biochemical Sfp PPTase activity, qHTS. Potency, µM, without a hit: largest response in the series, negative = inhibition, actives largely listed as inhibitors. 310,000 tested, 3.5% active. AID 1490, 2009;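 also: the enzyme is Sfp with the accession as filed and its product quenches rhodamine fluorescence; potency is read from the fitted curve at half-maximal effect; 0% = enzyme reaction without inhibitor and -100% = no enzyme wells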
#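 Sfp 15 nM + cpd, 15 min RT; start w/ rhodamine-CoA 5 uM, BHQ-2-YbbR 12.5 uM (final); 50 mM Hepes pH 7.6, 10 mM MgCl2, 0.01% NP-40, 0.01% BSA; read 525/598 nm at 0 and 30 min.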
# * = called active by the depositor; ? = inconclusive; . = no result shown; [ ] = another dose, or the depositor's remark. Unless noted, calls follow the shape of the dose curve; as a rule, active = well fitted curve in the direction sought with a large enough effect; inconclusive = small, poorly fitted or top-dose-only effect, or another doubt; inactive = no such curve, though single readings can be large; an effect the other way counts as inactive or inconclusive.
SMILES,TCR act,ClpP mod,uPA surface inh,Sfp PPTase inh
C=C(C)CSC1=C(C#N)C(c2ccccc2Cl)CC(=O)N1 (configuration not stated),3.4%,-5.3%,-2.4%,44.7µM*
Clc1cccc(CSc2ccc(-c3ccco3)nn2)c1,.,-0.1%,1.2%,35.5µM*
Cc1ccc(C(=O)NC(=S)Nc2c(C)ccc3nsnc23)cc1,20.3%[46.1 µM],?,0.9%,35.5µM*
CC(C)Cc1nc(Cl)c(C#N)c2c1CCCC2,-7.9%[46.1 µM],1.7%,12.8%,-2.3%
N#Cc1ccc(NC(=O)COC(=O)CSc2nnc(-c3ccc(Cl)cc3)o2)cc1,0.0%[46.1 µM],0.1%,6.2%,-6.2%
Cc1csc(NC(=O)c2ccco2)n1,1.4%,22.4µM*,4.6%,16.3%
OCC[C@@H]1C[C@H](O)[C@@H](O)[C@]2(CCc3ccccc3CO2)O1,11.0%,0.6%,11.6%,3.2%
COc1ccc(C(=O)/C=C/c2cc(OC)c(O)c(OC)c2)c(F)c1,0.2%[46.1 µM],-1.3%,-19.2%,79.4µM*
Cn1c(N)c(C(=O)NCc2ccccc2)sc1=S,-4.8%,-0.2%,3.5%,22.4µM*
Fc1ccc(-c2cn3cc(Cc4ccccc4Cl)sc3n2)cc1,.,-4.9%,.,.
CSc1ccc(C2c3[nH]c4ccccc4c3CCN2C(=O)CCC2CCCC2)cc1 (configuration not stated),.,-6.0%,.,.
COc1ccccc1NC(=O)CNC(c1ccccc1)c1ccccc1,-3.4%,.,0.0%,-13.5%
COc1ccc(N(C(=O)CCl)C(C(=O)NCCc2ccccc2)c2cccs2)cc1Cl (configuration not stated),0.8%[46.1 µM],0.6%,3.98µM*,-19.2%
O=C(O)Cn1c(-c2cccs2)cc2cc(Cl)ccc21,.,4.7%,.,.
O=C(Cc1n[nH]c(=O)[nH]c1=O)N/N=C/CCc1ccccc1,2.3%,-0.5%,4.7%,2.2%
CCN1C[C@@H]2[C@@H]3C(=O)N(C)C(=O)[C@@H]3[C@](C)(C1=O)N2C(=O)c1ccc(Cl)c(Cl)c1,-4.7%,0.9%,4.6%,.
CCOC(=O)c1cc(-c2ccc(OC)cc2)nc2c1c(C)nn2CCC#N,3.0%,25.1µM*,-2.7%,-4.3%
O=C(N/N=C/c1cc(Br)ccc1O)c1cccc(N2CCCC2=O)c1,1.3%[46.1 µM],1.9%,-8.6%,3.7%
CCN(CC(=O)NC1CCS(=O)(=O)C1)C(=O)/C=C/c1cccs1 (configuration not stated),-0.4%,-0.9%,17.7%,17.2%
COc1ccc(N2Cc3cccc(C(=O)NC(C)CCc4ccco4)c3C2=O)cc1 (configuration not stated),11.1%,-19.3%,-6.5%,44.7µM*
CCC(C)NC(=O)c1cn(-c2cccc(C)n2)cn1 (configuration not stated),2.5%,31.6µM*,-4.4%,12.0%
O=C(Nc1cccc2ccccc12)c1ccc([N+](=O)[O-])s1,4.9%[46.1 µM],0.7%,11.2µM*,15.2%
O=c1[nH]cc(CCc2ccccc2)c2ncncc12,.,4.1%,.,.
CCCCCCCCCCCCCCCC(=O)OC(C)C,.,.,.,22.4%
COc1ccccc1NC(=S)N1CC(C)(C)C1=O,-1.1%,1.7%,8.3%,4.4%
SMILES,TCR act,ClpP mod,uPA surface inh,Sfp PPTase inh
Clc1ccc(CSc2ccc(-c3ccco3)nn2)cc1,-14.8%,.,-0.5%,56.2µM*
c1ccc(-n2c(SCc3ccncc3)nnc2-c2ccco2)cc1,4.3%,-1.6%,0.1%,28.2µM*
O=C(NCCCN1CCCC1=O)C1CCN(S(=O)(=O)c2ccccc2)CC1,.,1.7%,5.2%,.
COCCNC(=S)N/N=C/c1ccc(N2CCOCC2)cc1,-4.7%[46.1 µM],.,-0.9%,-27.2%
O=C(/C=C/c1ccc(-c2ccccc2)o1)c1ccccc1,1.5%[46.1 µM],0.8%,-7.6%,15.8µM*
CCN1CCN(c2nc(C)nc3c2sc(=S)n3C)CC1,3.8%,-1.6%,-93.0%,2.82µM*
CCOc1cc(/C=N/NC(=O)Cn2nc([N+](=O)[O-])cc2C)cc(Br)c1OCc1ccccc1F,0.4%,2.2%,.,-15.3%
Oc1ccc(/C=N/N(Cc2ccccc2)c2ccccc2)c(O)c1O,-0.7%,.,-2.6%,56.2µM*
CC1C/C(=C/c2ccncc2)C(=O)/C(=C/c2ccncc2)C1 (configuration not stated),-6.1%,0.6%,3.55µM*,?
COc1ccccc1-c1sc2ccccc2c1-c1ccc(OCCN2CCOCC2)cc1,6.2%[46.1 µM],-24.1%,-5.2%,.
COc1ccc(-c2nn(-c3ccccc3)cc2C(=O)O)cc1OC,3.8%,25.1µM*,-14.6%,2.9%
COc1cc(OC)c2c(-c3ccccc3)cc(=O)oc2c1C(CCN1CCOCC1)c1ccc(N(C)C)cc1 (configuration not stated),-1.1%[46.1 µM],0.7%,?,-21.1%
CC(=O)Nc1ccc2[nH]c(C)cc(=O)c2c1,-0.2%,31.6µM*,8.1%,9.7%
Cc1ccc(-c2noc(-c3ccc(NCc4ccco4)c([N+](=O)[O-])c3)n2)cc1,.,-0.3%,.,.
CCN(CC)CCNC(=O)C(=O)Nc1c2c(nn1-c1ccc(F)cc1)CSC2,.,-2.4%,.,.
COc1ccc2cc(CCNS(=O)(=O)c3ccc(NC(C)=O)cc3)c(=O)[nH]c2c1,2.6%,-1.1%,6.4%,11.7%
CCOc1ccc(N=Cc2ccccc2O)cc1,1.0%,1.9%,-3.2%,.
CC(C)(C)c1ccc(S(=O)(=O)/C=C\C#N)cc1,.,.,.,44.7µM*
O=C1NC(=S)/C(=C\c2ccc(-c3ccccc3Cl)o2)S1,-0.3%[46.1 µM],-0.4%,2.6%,50.1µM*
COc1ccc(OCCn2nnc3sc4c(c3c2=O)CCCC4)cc1,.,0.9%,.,.
COCCOC(=O)c1cc(C(=O)c2cc(F)ccc2O)coc1=N,-6.3%[46.1 µM],15.8µM*,0.3%,2.1%
COCCNC(=O)C1(C)CCN(Cc2ccc3ccccc3c2Br)C1 (configuration not stated),.,-1.1%,.,.
Cc1cccn2c(=O)c3cc(C#N)c(=NC(=O)c4ccccc4)n(Cc4ccco4)c3nc12,-7.4%,.,4.1%,.
Cc1ccc(S(=O)(=O)N2CCN(S(=O)(=O)c3ccc4c(c3)OCCCO4)CC2)cc1,.,1.2%,.,.
CC1(C(=O)NCc2ccccc2)CSCC(=O)N1C1CC1 (configuration not stated),.,-0.3%,.,.
SMILES,TCR act,ClpP mod,uPA surface inh,Sfp PPTase inh
CCOC(=O)c1c(CSC(=N)N)n(C)c2cc(Br)c(OC(C)=O)cc12,3.6%,.,-1.8%,0.1%
O=C(Nc1ccc2oc(-c3cccc4c(Br)cccc34)nc2c1)c1ccc(F)cc1,.,4.0%,.,.
CCOC(=O)C(CC)Sc1ncnc2c1c(-c1ccccc1)cn2-c1ccc(OC)cc1 (configuration not stated),.,22.4µM*,.,.
O=C(N/N=C/c1ccco1)c1cccc(N2CCCC2=O)c1,2.3%[46.1 µM],28.2µM*,2.4%,14.8%
Cc1ccc(-c2cn3c(n2)sc2cc(C(=O)NCCC4=CCCCC4)ccc23)cc1,.,-18.8%,.,.
COc1ccccc1NC(=S)N(Cc1ccc(C)cc1)Cc1ccccn1,-3.1%,-1.2%,-1.7%,44.7µM*
CC1(C)Cc2nc3sc(C(=O)NCCCO)c(N)c3cc2CO1,-2.6%,-6.4%,-7.9%,79.4µM*
COC(=O)c1cc2ccccc2oc1=O,1.5%,20µM*,-2.9%,7.9%
CCCC1=Nc2cc(C(=O)NC3CCCCC3)ccc2Sc2ccc(C)cc21,.,-0.7%,.,.
CCOc1ccc(Nc2nc(Cc3nnc(SCC(=O)O)o3)cs2)cc1,4.0%,-2.1%,-20.1%,44.7µM*
Cn1c(=O)cc(SCC(=O)N2CCN(c3ccc(F)cc3)CC2)c2ccc(Cl)cc21,.,-0.5%,.,.
